Conditions in all cases: mRNA level, 48 h; actives raise or lower the signal
Read-out in assay [1]: growth arrest and DNA damage 45 (GADD45G), GADD45G (gene 10912)
As to the kind of experiment: LTEA_HepaRG_GADD45G: Life Technologies and Expression Analysis (LTEA) Assay for growth arrest and DNA damage 45 (GADD45G) using HepaRG (AID 2283499). The procedure, abridged: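 Differentiated human HepaRG cells, 48 h post-plating, exposed 48 h in serum-free induction medium to 8 half-log concentrations (top 100 uM, 0.5% DMSO) in duplicate. GADD45G mRNA measured by Fluidigm TaqMan qRT-PCR, normalized to ACTB, GAPDH, POLR2A; bidirectional fit versus DMSO.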

Read-out in assay [2]: Glutamate-cysteine ligase regulatory (GCLM), GCLM (gene 2730)
As to the kind of experiment: LTEA_HepaRG_GCLM: Life Technologies and Expression Analysis (LTEA) Assay for Glutamate-cysteine ligase regulatory (GCLM) using HepaRG (AID 2283500). The procedure, abridged:
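Cells were plated, cultured 48 h, switched to serum-free induction medium, then dosed in duplicate for 48 h at eight half-log concentrations up to 100 uM. RNA was then profiled by qRT-PCR; gain or loss versus DMSO was fitted.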

Read-out in assay [3]: Heat shock 70 kDa protein 1 (HSPA1A), gene 3303
As to the kind of experiment: LTEA_HepaRG_HSPA1A: Life Technologies and Expression Analysis (LTEA) Assay for Heat shock 70 kDa protein 1 (HSPA1A) using HepaRG (AID 2283502). The gist of the method:
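Readout is HSPA1A transcript level by microfluidic qRT-PCR, normalized to three housekeeping genes and analysed for gain or loss of signal relative to 0.5% DMSO. Human HepaRG cultures received test chemicals for 48 h at up to 100 uM.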

Read-out in assay [4]: Hypoxia-inducible factor 1-alpha (Homo sapiens) (UniProt Q16665)
As to the kind of experiment: LTEA_HepaRG_HIF1A: Life Technologies and Expression Analysis (LTEA) Assay for Hypoxia-inducible factor 1 (HIF1A) Trancription factor using HepaRG (AID 2283503). The gist of the method: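 Differentiated HepaRG cells in serum-free induction medium exposed 48 h, in duplicate, to 8-point half-log series from 100 uM in 0.5% DMSO. HIF1A mRNA measured by TaqMan qRT-PCR, normalized to ACTB/GAPDH/POLR2A, fitted bidirectionally versus DMSO.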

Read-out in assay [5]: 3-Hydroxy-3-Methylglutaryl-CoA Synthase 2 (HMGCS2), HMGCS2 (gene 3158)
As to the kind of experiment: LTEA_HepaRG_HMGCS2: Life Technologies and Expression Analysis (LTEA) Assay for 3-Hydroxy-3-Methylglutaryl-CoA Synthase 2 (HMGCS2) using HepaRG (AID 2283504). The gist of the method: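 Human HepaRG cells in serum-free induction medium were exposed in duplicate for 48 h to 8-point half-log series from 100 uM top in 0.5% DMSO. HMGCS2 mRNA measured by TaqMan qRT-PCR, normalised to ACTB, GAPDH, POLR2A; bidirectional fit versus DMSO.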

Read-out in the next assay: HGF (gene 3082)
As to the kind of experiment: LTEA_HepaRG_HGF: Life Technologies and Expression Analysis (LTEA) Assay for Hepatocyte Growth Facto (HGF) using HepaRG (AID 2283505). The procedure, abridged:
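Differentiated HepaRG cells in serum-free induction medium exposed 48 h in duplicate, 8 half-log concentrations from 100 uM in 0.5% DMSO. HGF mRNA by qRT-PCR, normalised to ACTB, GAPDH, POLR2A; bidirectional fitting.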

Read-out in assay [6]: Insulin Like Growth Factor 1 (IGF1), IGF1 (gene 3479)
The assay can be described thus: LTEA_HepaRG_IGF1: Life Technologies and Expression Analysis (LTEA) Assay for Insulin Like Growth Factor 1 (IGF1) using HepaRG (AID 2283506). The procedure, abridged:
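HepaRG, plated 48 h, then switched to serum-free induction media; test chemical 8-pt half-log from 100 uM (0.5% DMSO), duplicate, 48 h. Lysis in RLT, TaqMan qRT-PCR, norm. ACTB/GAPDH/POLR2A. Bidirectional fit vs DMSO.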

Read-out in assay [7]: Intercellular Adhesion Molecule 1 (ICAM1), ICAM1 (gene 3383)
As to the kind of experiment: LTEA_HepaRG_ICAM1: Life Technologies and Expression Analysis (LTEA) Assay for Intercellular Adhesion Molecule 1 (ICAM1) using HepaRG (AID 2283507). The procedure, abridged: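 Differentiated human HepaRG cells in serum-free induction medium exposed 48 h in duplicate to 8 half-log concentrations (top 100 uM, 0.5% DMSO). ICAM1 mRNA quantified by TaqMan qRT-PCR, normalized to ACTB, GAPDH and POLR2A; bidirectional fitting versus DMSO.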

Read-out in assay [8]: Glutathione S-transferase M3 (GSTM3), GSTM3 (gene 2947)
As to the kind of experiment: LTEA_HepaRG_GSTM3: Life Technologies and Expression Analysis (LTEA) Assay for Glutathione S-transferase M3 (GSTM3) using HepaRG (AID 2283501). The gist of the method: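 Differentiated human HepaRG cells were exposed in duplicate for 48 h in serum-free induction medium, 8 points from 100 uM top in half-log steps, 0.5% DMSO. GSTM3 mRNA was measured by TaqMan qRT-PCR, normalized to ACTB, GAPDH and POLR2A; bidirectional fit versus DMSO.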

Read-out in assay [9]: Insulin-like growth factor-binding protein 1 (IGFBP1), IGFBP1 (gene 3484)
The assay can be described thus: LTEA_HepaRG_IGFBP1: Life Technologies and Expression Analysis (LTEA) Assay for Insulin-like growth factor-binding protein 1 (IGFBP1) using HepaRG (AID 2283508). The gist of the method:
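HepaRG cells, plated 48 h then switched to serum-free induction medium, exposed in duplicate for 48 h to 8-point half-log series from 100 uM in 0.5% DMSO. mRNA measured by qRT-PCR, normalized to ACTB/GAPDH/POLR2A; bidirectional fit versus DMSO.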

This note sets out measurements from PubChem BioAssay (EPA / NIEHS).

The source made the active and inactive calls. How the source made its calls: active means hit-call score of the fitted dose curve at least 0.9, where 1 is the maximum; inactive means score below 0.9.

Chain of Hypoxia-inducible factor 1-alpha (Homo sapiens) (Q16665 whole entry, looked up): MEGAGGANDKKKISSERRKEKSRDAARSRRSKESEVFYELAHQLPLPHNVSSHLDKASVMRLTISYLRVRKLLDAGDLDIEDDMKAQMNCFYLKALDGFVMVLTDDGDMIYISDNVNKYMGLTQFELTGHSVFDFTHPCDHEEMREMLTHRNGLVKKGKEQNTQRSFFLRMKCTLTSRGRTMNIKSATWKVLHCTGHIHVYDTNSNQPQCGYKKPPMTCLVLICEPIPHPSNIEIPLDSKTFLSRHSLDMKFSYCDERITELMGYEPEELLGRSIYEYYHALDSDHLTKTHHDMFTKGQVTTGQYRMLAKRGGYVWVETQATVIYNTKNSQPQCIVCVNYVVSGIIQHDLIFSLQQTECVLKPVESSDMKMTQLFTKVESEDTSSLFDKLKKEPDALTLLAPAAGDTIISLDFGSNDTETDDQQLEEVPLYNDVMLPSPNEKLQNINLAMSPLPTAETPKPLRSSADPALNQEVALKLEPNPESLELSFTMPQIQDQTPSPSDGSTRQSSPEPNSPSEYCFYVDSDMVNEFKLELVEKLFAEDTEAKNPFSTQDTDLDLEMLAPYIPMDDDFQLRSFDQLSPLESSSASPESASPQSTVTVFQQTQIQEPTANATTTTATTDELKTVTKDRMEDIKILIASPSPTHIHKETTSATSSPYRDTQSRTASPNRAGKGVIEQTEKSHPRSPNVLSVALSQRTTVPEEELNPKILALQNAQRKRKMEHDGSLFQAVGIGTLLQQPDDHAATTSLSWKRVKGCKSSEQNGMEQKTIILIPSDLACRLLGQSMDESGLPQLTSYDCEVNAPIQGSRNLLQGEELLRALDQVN

Take `CC(C)(C)c1cccc(C(C)(C)C)c1O`: the compound was classed as inactive (in [1]; in [2]; in [3]; in assay [4]; in assay [5]; with HGF (gene 3082)). In addition, the result in assay [6] and in [7] was inactive.
As for `O=C(O)Cc1cc(I)c(Oc2cc(I)c(O)c(I)c2)c(I)c1`, the AC50 in [1] is 7.52 µM (active); in assay [3], 54 µM (active); in assay [4], 21.5 µM (active); in assay [5], 49.5 µM (active); with HGF (gene 3082), 52.7 µM (active); in assay [7], 54.8 µM (active). Further, the result in assay [2] and in [6] was inactive.
As to `CCCOC(=O)c1ccc(O)cc1`, the compound was called inactive (in assay [1]; in assay [2]; in assay [3]; in [4]; in assay [5]; with HGF (gene 3082)). In addition, the result in [6] and in assay [7] was inactive.
With `CCOC(=O)CC(O)(CC(=O)OCC)C(=O)OCC`, the outcome (in assay [1]; in assay [2]; in assay [8]; in assay [3]; in assay [4]; in the assay with HGF (gene 3082)) was inactive. Further, the compound was called inactive in assay [6] and in assay [7].
In the case of `COCC(C)OCC(C)O` (centres undefined), the compound was classed as inactive (in [1]; in assay [2]; in assay [3]; in [4]; in assay [5]; with HGF (gene 3082)). Further, the call in assay [6] and in [7] was inactive.
For `CC(C)CCCCCCOC(=O)CCCCC(=O)OCCCCCCC(C)C`, the compound was classed as inactive (in [1]; in assay [2]; in assay [8]; in assay [3]; in assay [4]; with HGF (gene 3082)). Besides, the result in [6] and in assay [7] was inactive.
For the compound `c1ccc2c(c1)Cc1ccccc1-2`, the call (in assay [1]; in assay [2]; in assay [8]; in assay [3]; in assay [4]; with HGF (gene 3082)) was inactive. Moreover, the compound was classed as inactive in [6] and in assay [7].
Regarding `CN1CCN(c2ccccc2/C=C2\SCCN(c3ccc(Cl)c(Cl)c3)C2=O)CC1`, the compound was called inactive (in [1]; in [2]; in assay [8]; in assay [4]; in the assay with HGF (gene 3082)). Moreover, the AC50 was 71.9 µM (active) in assay [3], 12 µM (active) in assay [6] and 98.9 µM (active) in assay [7].
On to `CCc1ccc(CCOc2ccc(CC3SC(=O)NC3=O)cc2)nc1` (centres undefined), for which the AC50 in assay [1] is 11 µM (active); in assay [2] it was 68.3 µM (active); in assay [3], 23.6 µM (active); in [6], 64.9 µM (active); in [7] it was 50 µM (active). The result (in [8]; in assay [4]; in the assay with HGF (gene 3082)) was inactive.
With `Cc1cc(C)c(O)c(C)c1`, the outcome (in assay [1]; in assay [2]; in assay [3]; in assay [4]; with HGF (gene 3082); in assay [6]) was inactive. Also, in assay [7], the outcome was inactive.
As to `c1ccc2c(c1)ccc1ccccc12`, the result (in assay [1]; in assay [2]; in assay [3]; in [4]; with HGF (gene 3082); in [6]) was inactive. Also, the call in assay [7] was inactive.
`CCCCCCCCCCCCN1CCCC1=O`: the compound was called inactive (in [1]; in [2]; in assay [3]; in assay [4]; with HGF (gene 3082); in [6]). In addition, the outcome in assay [7] and in assay [9] was inactive.
For the compound `OC1CCC(C2CCCCC2)CC1` (centres undefined), the call (in [1]; in [2]; in [3]; in [4]; in assay [5]; in the assay with HGF (gene 3082)) was inactive. Moreover, the result in assay [6], in assay [7] and in assay [9] was inactive.
Consider `CCc1nn(C2CCCCC2)c2cc(C3(C#N)CCC(C(=O)O)CC3)ccc12` (centres undefined), for which the half-maximal activity concentration (AC50) is 85.5 µM (active) in assay [1]; 50 µM (active) in [2]; 12.2 µM (active) in assay [3]; 57.3 µM (active) in assay [6]; 28.7 µM (active) in assay [7]. Also, the compound was called inactive (in assay [4]; with HGF (gene 3082)).
As for `CN1CCC[C@H]1c1cccnc1`, the result (in [1]; in [2]; in assay [3]; in assay [5]; with HGF (gene 3082); in assay [6]) was inactive. Besides, the call in assay [7] and in assay [9] was inactive.
On to `COc1ccc([N+](=O)[O-])cc1N`, for which the call (in [1]; in assay [2]; in assay [3]; in assay [4]; in assay [5]; with HGF (gene 3082)) was inactive. For the same compound, the result in assay [6], in [7] and in assay [9] was inactive.
As for `CCCCC(CC)COC(=O)CCCCC(=O)OCC(CC)CCCC` (centres undefined), the outcome (in [1]; in [2]; in assay [3]; in assay [4]; with HGF (gene 3082); in [6]) was inactive. The outcome in [7] was inactive.
`Oc1cc2ccccc2c2ccccc12`: the compound was classed as inactive (in assay [1]; in [2]; in assay [3]; in assay [4]; with HGF (gene 3082); in assay [6]). For the same compound, the compound was called inactive in assay [7].
For the compound `CCC(C)(C)C1CCC(O)CC1` (centres undefined), the compound was called inactive (in [1]; in assay [2]; in assay [3]; in assay [4]; in the assay with HGF (gene 3082); in assay [6]). For the same compound, the compound was classed as inactive in assay [7] and in assay [9].
In the case of `CCCCCCCCCCCCc1ccccc1S(=O)(=O)O`, the compound was classed as inactive (in assay [1]; with HGF (gene 3082)). The AC50 was 50 µM (active) in [2]; 13 µM (active) in assay [3]; 14.4 µM (active) in assay [4]; 38.9 µM (active) in [6]; 82.1 µM (active) in [7].
Consider `Cc1cc(CCN2CCN(c3nsc4ccccc34)CC2)cc2c1NC(=O)CC2(C)C`, for which the AC50 in [1] was 76.8 µM (active); in assay [2], 50 µM (active); in assay [3], 50 µM (active); in assay [6], 70.5 µM (active). Also, the compound was called inactive (in assay [4]; in the assay with HGF (gene 3082); in assay [7]).
For `CC(=O)CC(C)(C)O`, the result (in assay [1]; in [2]; in assay [3]; in [4]; in [5]; with HGF (gene 3082)) was inactive. The compound was called inactive in assay [6], in assay [7] and in assay [9].
As to `CC(=O)NC1(c2cccc(F)c2)CCN(CC[C@@]2(c3ccc(Cl)c(Cl)c3)CN(c3ccccc3)C(=O)CO2)CC1`, the AC50 in assay [1] was 41.5 µM (active); in [3], 27.9 µM (active); in assay [6] it was 13.1 µM (active); in assay [7], 49 µM (active). Also, the outcome (in assay [2]; in [4]; in the assay with HGF (gene 3082)) was inactive.

In general, AC50 refers to the concentration giving half of the maximal activity seen.
